# PubChem BioAssay (NCI)
# The panel holds about 83,000 compounds, 20% with a hit somewhere; the sample as a whole holds those more often.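 Note: values are percent growth. 100 is the growth of untreated cells, values between 100 and 0 indicate rising inhibition; between -100 and 0 indicates cell death.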 Active and inactive are the calls of the source. Rule for the calls: active = growth percent below 10; inactive = the rest.
# Tested on: HL-60(TB) leukemia
# Assay: NCI-60 one-dose screen, 48 h (100 = growth as untreated, 0 = no growth, -100 = all killed)
# Details: 10 µM unless noted
row,SMILES,growth
1,O=C(CSc1cc[n+](CCCCO)c2ccccc12)n1ccc2ccccc21,106% (inactive)
2,Oc1cccc2ccc(-c3nnc(SCc4ccc(O)c5ncccc45)o3)nc12,13.7% (inactive)
3,CCN(CC)CCN1C(=O)c2c(c3c4cccnc4[nH]c3c3ccc4ccccc4c23)C1=O,56.2% (inactive)
4,Cc1ccc2c(n1)C(=O)C(Cl)=C(Nc1cccc(C)c1C)C2=O,-23.2% (active)
5,COC(=O)c1ccc(NC2=C(Cl)C(=O)c3nc(C)ccc3C2=O)cc1,21.2% (inactive)
6,COc1c(N2CC3CCCNC3C2)c(F)cc2c(=O)c(C(=O)N/N=C/c3ccc(Br)cc3)cn(C3CC3)c12 (stereo not given),84% (inactive)
7,CN1CCC(n2cc(Nc3ncc4c(=O)n(-c5c(Cl)cccc5Cl)cc(Br)c4n3)cn2)CC1,-13.8% (active)
8,CC(C)(C)c1ccc(C(=O)Nc2sc3c(c2C(N)=O)CCC(O)C3)cc1 (stereo not given),37.2% (inactive)
9,CN(C)C(=O)c1cc(-c2ccc3ncnc(NCc4ccccc4)c3c2)cnc1N,116% (inactive)
10,CN(C)CCNC(=O)c1ccc(-c2nc3ccc4[nH]ncc4c3c3c2CCC3)cc1,-18.8% (active)
11,NC(N)=Nc1ccc(Oc2cccc(NC(N)=Nc3ccc(Br)cc3)c2)cn1,64.8% (inactive)
12,N[C@@H](Cc1cn(-c2ccnc3ccccc23)nn1)C(=O)O,110% (inactive)
13,O=C(CN1CCN(c2cc(=O)n(-c3ccccc3)c3ccccc23)CC1)Nc1nc(-c2ccc(Cl)cc2)cs1,26.2% (inactive)
14,COc1cc2c(cc1OC)C(Sc1ccc(F)cc1)c1c(nc(N)c(C#N)c1N)O2 (stereo not given),-14.2% (active)
15,CN(C)CCN(C)c1ccc2ncc(C#Cc3cncc(C(=O)Nc4ccc(CN5CCN(C)CC5)c(C(F)(F)F)c4)c3)n2n1,36.5% (inactive)
16,NS(=O)(=O)c1ccc(Nc2nc(Nc3ccccc3)nc(-n3nc(-c4ccccc4)cc3-c3ccccc3)n2)cc1,4.82% (active)
17,O=C(O)c1ccc(-n2cc(CNc3cc(F)c(F)c(F)c3)c(-c3ccc(F)cc3)n2)cc1,103% (inactive)
18,CN1CCN(c2ccc(Nc3nc(NCCCNS(=O)(=O)c4cccc5ccccc45)c4sccc4n3)cc2)CC1,-45.2% (active)
19,NS(=O)(=O)c1ccc(-n2cc(CN3CCCCC3)nn2)cc1,101% (inactive)
20,CC1COc2c(N3CCN(C)CC3)c(F)cc3c(=O)c(C(=O)N/N=C/c4cc[nH]c4)cn1c23 (stereo not given),20.3% (inactive)
21,COc1ccc(NCc2cn(-c3ccc(C(=O)O)cc3)nc2-c2cc(C(F)(F)F)cc(C(F)(F)F)c2)cc1,90.6% (inactive)
22,Cn1cc2c(c1)-c1c(sc3nc(-c4ccc(NC(=O)Nc5cc(C(C)(C)C)on5)cc4)cn13)CC2,12.4% (inactive)
23,C=C1CC[C@@H]2[C@]3(C)COC(c4ccccc4)O[C@@H]3CC[C@@]2(C)[C@@H]1C/C=C1/C(=O)OC[C@H]1O (stereo not given in full),48.9% (inactive)
24,O=c1c2cc(-c3ccc(F)cc3F)ccc2n(Nc2ccccc2)c(=O)n1-c1cccc(C(F)(F)F)c1,-45.5% (active)
25,O=C(NCCCNc1cc(-c2cn(-c3ccccc3)nc2-c2cccc(O)c2)ccn1)Nc1ccc(F)cc1,1.09% (active)
